High-throughput results as filed in PubChem.
HPGD block = qHTS Assay for Inhibitors of HPGD (15-Hydroxyprostaglandin Dehydrogenase); 15-hydroxyprostaglandin dehydrogenase [NAD(+)] (Homo sapiens), P15428; purified HPGD, NADH fluorescence kinetic, PGE2 substrate; Potency, µM, for inactives: at the highest dose activity change, negative = inhibition, most hits filed as inhibitors; 150,000 compounds, 4.3% hits; AID 894, 2007; note: potency is the fitted concentration of half-maximal effect
Target sequence (P15428 whole entry, looked up): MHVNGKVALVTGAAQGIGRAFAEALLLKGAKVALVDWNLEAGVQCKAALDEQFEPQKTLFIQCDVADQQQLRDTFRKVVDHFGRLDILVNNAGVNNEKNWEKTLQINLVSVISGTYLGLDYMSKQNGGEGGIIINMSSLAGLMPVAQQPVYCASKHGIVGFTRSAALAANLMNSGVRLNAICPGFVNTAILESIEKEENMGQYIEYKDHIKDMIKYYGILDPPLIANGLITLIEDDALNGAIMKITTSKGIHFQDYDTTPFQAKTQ
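20 nM HPGD preincubated 15 min at room temperature with compound in 50 mM Tris-HCl pH 8, 0.01% Tween 20. Started with 1 mM NAD+ and 30 uM prostaglandin E2; NADH fluorescence (360/450 nm) read 5 times over 30-s intervals, last minus first.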
PNC inhibitor = High Content Assay for Compounds that inhibit the Assembly of the Perinucleolar Compartment; PC3M PTB-GFP, PNC prevalence imaging, 16 h; stronger effect = lower value; activity change (PNC), negative = inhibition, % at 10 µM; 140,000 compounds, 3.1% hits; AID 2417, 2010;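 active = readout at or below -70, meaning at least 70% loss of cells showing the perinucleolar compartment, a nuclear body marking cancer cells; inconclusive = readout between -30 and a set limit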;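 note: plate controls were DMSO wells for no effect and camptothecin positive control wells for full effect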
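Compounds are pinned in duplicate onto adhered PC3M cells stably expressing GFP-tagged PTB and incubated 16 h at 37 C. Cells are then fixed, nuclei stained with Hoechst, and PNC-positive cells counted.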
ALDH1A1 inh = qHTS Assay for Inhibitors of Aldehyde Dehydrogenase 1 (ALDH1A1); AID 1030, 2008; Potency, µM (titrated, usually from 75.3 µM), for inactives: at the top dose activity, negative = inhibition, usual class: inhibitors; Aldehyde dehydrogenase 1A1 (Homo sapiens), P00352; Purified ALDH1A1, NADH fluorescence, propionaldehyde substrate; 220,000 compounds, 7.3% hits;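 note: potency is the fitted concentration of half-maximal effect; plate controls were no enzyme wells and a reference inhibitor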
* marks the source's active call; other numbers are inactive results; ? = inconclusive; . = not tested or not shown; [ ] = remark or other dose. The list is not random: actives were taken first. Their share in the collection is about 11%. Unless noted, calls come from the whole dose curve; as a rule, active = well fitted inhibition curve with a large enough effect (not every such curve was filed as active); inconclusive = small, poorly fitted or top-dose-only effect, or another doubt; inactive = no such curve, though single readings can be large or run the other way. Unless noted, % is set by controls: 0 for no effect and ±100 for the full control effect.

SMILES	HPGD block	PNC inhibitor	ALDH1A1 inh
O=c1c2ccccc2nnn1CSc1nnc(C2COc3ccccc3O2)n1-c1ccccc1 (stereo not drawn)	-4.9%	-6.6	-15.2%
COc1ccc(OC2C(O)COC2/C=C/c2ccccc2)cc1 (stereo not drawn)	.	.	4.3%[13.5 µM]
Cc1ccc(NC(=O)CCC(=O)OCC(=O)c2ccc(Oc3ccc([N+](=O)[O-])cc3)cc2)cc1	-1.9%	39.9	0.9%
Clc1ccc(/C(Cc2nc3ccccc3[nH]2)=N\Nc2ccccc2)cc1	.	.	4.47µM*
COc1ccc(OCc2nnc(SCC(=O)NCc3ccco3)o2)cc1	-11.4%	?	0.6%
CN1[C@@H]2CC[C@H]1CC(OC(=O)c1c[nH]c3ccccc13)C2 (stereo partly drawn)	-15.4%	.	0.5%
O=C1CCC(C(=O)Nc2cccc(S(=O)(=O)N3CCOCC3)c2)N1 (stereo not drawn)	.	.	9.1%
CCC(C)(C)NC(=O)C(c1cccc(OC)c1OC)N(CCC(C)C)C(=O)CCC(=O)Nc1cc(C)on1 (stereo not drawn)	.	.	8.1%
NC(=O)C1CCN(c2ncc(C(F)(F)F)cc2Cl)CC1	.	.	3.1%
CC(=O)Nc1ccccc1OC(C)C(=O)NC(C)c1ccc(F)cc1 (stereo not drawn)	-9.8%	54.4	4.5%
O=C1NC(=O)[C@@H]2C3c4ccccc4C=CN3[C@H](C(=O)c3cccs3)[C@H]12 (stereo partly drawn)	-23.6%	18.9	25.1µM*
Cc1ccc(O)c(C(CC(=O)N2CCCC2)c2ccccc2)c1 (stereo not drawn)	7.08µM*	24.7	-6.9%
Cc1ccc(-n2nnnc2-c2cnoc2-c2cccc(F)c2)cc1	-8.6%	6.0	-4.5%
O=C(N/N=C/c1ccc2c(c1)OCO2)c1ccc(COc2cccc3cccnc23)cc1	.	.	-1.9%
CC1COc2ccccc2N1C(=O)c1ccc(Cl)nc1 (stereo not drawn)	.	.	-5.8%
COc1ccccc1NC(=O)CCCc1nc(-c2ccc(OC)c(OC)c2)no1	.	.	-2.8%
Clc1ccc(C2=NNC(=NCc3ccccc3)SC2)cc1	.	.	10µM*
COc1ccc(-c2nc(N)nc(C)c2Oc2ccccc2Br)c(O)c1	-20.1%	?	?
Cc1ccc(NC(=O)CN(C)C(=O)COc2ccc(C(=O)c3ccc(F)cc3)cc2)cc1	-21.6%	-5.7	-3.4%
c1ccc(-c2nnc3sc(-c4ccncc4)nn23)cc1	-13.7%	17.6	?
CCC(C)[C@H](NC(=O)NC(C)C)C(=O)O (stereo partly drawn)	0.6%	?	17.1%
C=CCn1c(SCC(=O)NC2CCCC2)nc2scc(-c3ccco3)c2c1=O	?	39.7	7.94µM*
CN1CCN(c2ccccc2/C=N/NC(=O)c2cccnc2)CC1	.	.	1.2%
CSc1nnc(C)c(=O)n1COC(=O)c1ccccc1	.	.	2.5%
O=C(OCC(=O)c1c[nH]c2ccccc12)c1ccc([N+](=O)[O-])s1	.	.	0.708µM*
SMILES	HPGD block	PNC inhibitor	ALDH1A1 inh
Cc1ccc(S(=O)(=O)N2CCC(C(=O)NCCc3ccccn3)CC2)cc1	.	.	-5.3%
CCOc1ccc(NCc2cc3c(C(C)(C)C)nn(-c4ccccc4)c3[nH]c2=O)cc1	-18.2%	14.1	?
CCNc1nc(C23CC4CC(CC(C4)C2)C3)cs1	.	.	-11.3%
CCCCOc1ccc(N2C(=O)CC(N(O)c3ccccc3)C2=O)cc1 (stereo not drawn)	-8.6%	-17.6	?
O=C(Nc1ccc(F)cc1)C1CCN(c2nnnn2-c2ccccc2)CC1	-7.7%	-24.8	14.1µM*
COCCNc1ccnc(-c2ccccc2CN(C)C)n1	-2.6%	.	9.9%
CCCCC(=O)Nc1cccc(-c2nn3c(C)nnc3s2)c1	15.8µM*	44.3	2.3%
CC(=O)NNC(=S)NC(=O)c1cccc([N+](=O)[O-])c1	28.2µM*	76.8	8.91µM*
Cn1nnnc1SCC(=O)Nc1ccccc1C(=O)NCc1ccccc1	-7.8%	-11.5	5.5%
O=C(COc1ccccc1)N1CCN(C(=O)c2cccc(F)c2)CC1	-1.5%	-9.6	-10.5%
O=S(=O)(c1ccc2c(c1)OCCO2)N1CCC(O)(c2ccc(Cl)cc2)CC1	-11.8%	-125.0*	?
Cc1cccc2cc(C#N)c(SCC(=O)N3CC(=O)Nc4ccccc43)nc12	-26.5%	-85.3*	?
N[C@H](Cn1ccc(=O)c(O)c1)C(=O)O	-12.1%	.	-2.7%
CCCN1C(=O)/C(=C/c2ccc3c(c2)OCO3)NC1=S	.	.	2.24µM*
CC1Oc2ccccc2C=C1/C=C1/SC(N2CCOCC2)=NC1=O (stereo not drawn)	-22.8%	18.9	?
Cc1ccc(C(=O)N/N=C/c2ccc(-c3ccccc3[N+](=O)[O-])o2)cn1	-20.3%	19.1	0.6%
CC(C)CCn1nnnc1C(C(C)C)N1CCC(C(N)=O)CC1 (stereo not drawn)	4.1%	-23.2	?
CCOC(=O)c1cc(C(C)(C)C)nc(SC)c1C#N	.	.	-0.7%
O=c1oc(Nc2ccccc2F)nc2ccccc12	.	-9.7	20µM*
CCOC(=O)c1cn(CC)c2ccc(S(=O)(=O)N3CCC(C)CC3)cc2c1=O	15.8µM*	?	-12.1%
CCCCCNC(=O)c1ccc2c(=O)n(CCCOCC)c(=S)[nH]c2c1	.	.	7.3%
CCOC(=O)c1cc(Br)c(=O)n2ccccc12	-21.2%	2.9	-3.5%
Nn1c(SCc2cccc(C(F)(F)F)c2)nnc1-c1ccco1	-17.7%	9.4	22.4µM*
CN(CCc1ccccn1)C1CC(=O)N(c2ccc(Cl)cc2)C1=O (stereo not drawn)	-22.1%	6.1	25.1µM*
CCCCNC(=O)CSc1nnc(Cc2ccccc2)n1CC	-4.6%	-19.4	?
SMILES	HPGD block	PNC inhibitor	ALDH1A1 inh
COc1cccc(CN2CCN(Cc3nc(-c4cccc(F)c4F)oc3C)CC2=O)c1	.	.	25.1µM*
O=C(NCC(F)(F)F)Nc1ccccn1	-9.5%	-13.7	8.8%
O=C(c1csc2ccccc12)n1cccn1	-10.3%	-86.7*	11.2µM*
CCCC(=O)Nc1cccc(C(=O)Nc2nccs2)c1	-9.6%	-14.0	-5.7%
c1ccc(OCc2nn3c(Cn4nnc5ccccc54)nnc3s2)cc1	8.91µM*	-12.8	7.94µM*
Cc1ccc(N2C(=O)/C(=C\c3ccco3)SC2=S)cc1	?	30.7	?
COc1ccc(CNC(=S)N/N=C/c2ccc(O)c(OC)c2)cc1	-15.3%	-26.2	1.1%
NC(N)=Nc1nc(C2COc3ccccc3O2)cs1 (stereo not drawn)	-15.4%	17.7	6.6%
O=C(Nc1cccc(Cl)c1)Nc1cc(S(=O)(=O)N2CCOCC2)ccc1N1CCCC1	?	53.4	?
CN(CCc1ccccn1)C(=O)Nc1ccc(Cl)cc1	-4.1%	?	-0.8%
CC(=O)OC[C@@H]1O[C@H](C/C=N\OCC[C@H]2C=C[C@H](OC(C)=O)[C@@H](COC(C)=O)O2)C=C[C@@H]1OC(C)=O	.	.	11.6%[13.5 µM]
COC(=O)[C@@]1(Cc2ccc(OC)cc2)[C@H]2c3cc(C(=O)N4CCCC4)n(CCF)c3C[C@H]2CN1C(=O)c1ccccc1	-7.4%	.	4.6%
CCOCC(=O)NCc1ccc2c(c1)OCO2	12.6µM*	-2.3	3.3%
CCCC(=O)c1ccc(N2CCC(C)CC2)c(F)c1	14.1µM*	8.5	4.1%
CN(C)S(=O)(=O)c1cccc(C(=O)NC2CCCc3ccccc32)c1 (stereo not drawn)	-0.8%	?	-4.8%
C/C(=N\NC(=O)C(NC(=O)c1ccccc1)C(C)C)c1ccccc1 (stereo not drawn)	-10.2%	-9.0	16.4%
Cc1nn(Cc2c(Cl)cccc2Cl)c(C)c1NC(=O)CCCn1nc(C)c([N+](=O)[O-])c1C	-11.7%	9.6	3.55µM*
COCCN(C(=O)CNC(=O)c1ccco1)C(C(=O)NC1CCCCC1)c1cccs1 (stereo not drawn)	-7.2%	15.1	-3.0%
COc1ccc2cc(C(c3nnnn3CC3CCCO3)N3CCOCC3)c(=O)[nH]c2c1 (stereo not drawn)	-8.1%	12.0	-15.0%
CCC1(c2ccccc2)NC(=O)N(Cc2cccc([N+](=O)[O-])c2)C1=O (stereo not drawn)	.	.	6.4%
COC(=O)c1ccc(CN2C(=O)NC3(CCCCC3C)C2=O)o1 (stereo not drawn)	-2.7%	31.9	-0.8%
CCCC(C)NC(=O)c1ccc(OCc2ccc(Cl)cc2)c(OC)c1 (stereo not drawn)	-4.4%	-9.4	11.8%
